# In PubChem BioAssay (NCI):
# About 83,000 compounds went through this panel and 20% of them were active in at least one assay; those are over-represented in the sample as a whole.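 Step 1: grow cells in 96-well plates. Step 2: add test compound at a single concentration. Step 3: incubate 48 h. Step 4: record percent growth.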 Unmarked numbers belong to inactive results. The source made the active and inactive calls. Rule for the calls: active = growth percent below 10; inactive = the rest.
# Columns and labels:
# Assay in all cases: NCI-60 one-dose screen, 48 h (100 = growth as untreated, 0 = no growth, -100 = all killed)
# Conditions in all cases: 10 µM unless noted
# [1] = tested on: SK-MEL-2 melanoma
# [2] = tested on: EKVX NSCLC
# [3] = tested on: SN12C renal
# [4] = tested on: UO-31 renal
# [5] = tested on: TK-10 renal
# [6] = tested on: ACHN renal
# [7] = tested on: CAKI-1 renal
# [8] = tested on: A498 renal
# [9] = tested on: CCRF-CEM leukemia
# [10] = tested on: MOLT-4 leukemia
# [11] = tested on: SR leukemia
# [12] = tested on: OVCAR-8 ovarian
# [13] = tested on: OVCAR-5 ovarian
# [14] = tested on: OVCAR-4 ovarian
# [15] = tested on: SK-OV-3 ovarian
# [16] = tested on: IGROV1 ovarian
# [17] = tested on: OVCAR-3 ovarian
# [18] = tested on: HS 578T breast
# [19] = tested on: NCI/ADR-RES ovarian
# [20] = tested on: RPMI-8226 leukemia
SMILES,growth [1] [%],growth [2] [%],growth [3] [%],growth [4] [%],growth [5] [%],growth [6] [%],growth [7] [%],growth [8],growth [9],growth [10],growth [11] [%],growth [12] [%],growth [13] [%],growth [14] [%],growth [15] [%],growth [16] [%],growth [17],growth [18] [%],growth [19],growth [20] [%]
C=C(C)[C@@H]1CC[C@]2(C(=O)N[C@@H](Cc3ccccc3)C(=O)OC)CC[C@]3(C)[C@H](CC[C@@H]4[C@@]5(C)CCC(=O)C(C)(C)[C@@H]5CC[C@]43C)[C@@H]12,75.8,85.4,95.3,75.7,90.9,90.5,45.5,84%,84.7%,64.6%,85.3,100,97.9,73.5,98.8,88.7,72.7%,96.4,99.1%,
CC(=O)[C@@H]1CC[C@]2(CO)CC[C@]3(C)[C@H](CC[C@@H]4[C@@]5(C)CCCNC(C)(C)[C@@H]5CC[C@]43C)[C@@H]12,105,95.4,91.2,84.4,110,107,97.1,95.3%,103%,95.3%,86.8,105,102,,122,99.1,,96.1,96.4%,98.6
COc1cc(/C=C\c2cc(OC)c(OC)c(OC)c2)cc(NC(=O)/C=C/c2cc(OC)c(OC)c(OC)c2)c1OC,47,47.6,66.9,24.9,71.3,52.7,22.7,41.5%,25.8%,30.9%,,56.6,77.3,,50.8,52.8,51.1%,68.6,17.8%,45
COc1ccc(C(=O)C2C(C#N)C(C#N)C3C=Cc4ccccc4N32)cc1 (centres undefined),44.5,56.7,32.7,42,91.9,44,27.4,-9.53% (active),16.2%,37.5%,21.3,27.6,31.4,46.4,55.2,23.2,-11.9% (active),14.4,-7.8% (active),
COc1cc(/C=C\c2cc(OC)c(OC)c(OC)c2)cc(N)c1OC,74.2,94.1,93.4,69,95.9,105,56.4,76.5%,74%,93.1%,,89.3,87.7,128,92.2,74.6,99.6%,90.1,69.7%,89.7
COc1ccc(/C=C/C(=O)Nc2cc(/C=C\c3cc(OC)c(OC)c(OC)c3)cc(OC)c2OC)cc1OC,19.9,31.4,33,19.4,73.9,39.1,12,-1.95% (active),3.79% (active),-13.9% (active),,34.2,63.2,47.7,11.6,40.1,12.2%,29,-11.2% (active),30.7
O=C(O)c1ccc2c(c1)C(=O)N(Cc1ccccc1)C2=O,106,99.8,98.2,83,91.1,99.9,99.3,85.4%,92.6%,98.5%,101,,105,114,106,106,103%,99.7,,95.5
Cc1ccc(NS(=O)(=O)c2ccc(-c3cnc(C4CC4)o3)cc2)cc1C(F)(F)F,84.8,75.3,88.6,58,93.7,76.4,42.7,47%,56.8%,,28.6,78.5,93.2,69.4,86.8,51.8,24.5%,69,43.3%,55.2
